51 molecules from PubChem BioAssay AID686979 (National Center for Advancing Translational Sciences (NCATS), 2013) can be followed below.

The campaign covered roughly 420,000 compounds. About 50,000 (12%) were called active. About 26% were inconclusive and are not listed. The full list was thinned out, with actives kept by preference. A number with no mark means an inactive call. The call rests on the fitted dose curve; in most records, active means well fitted inhibition curve with a large enough effect; inconclusive means small, poorly fitted or top-dose-only effect; inactive means flat fitted curve, though single readings scatter.
On the % scale 0 is the no-effect control and ±100 the full control effect; potency means the concentration at half of the fitted maximal effect.

This assay in a line: qHTS for Inhibitors of human tyrosyl-DNA phosphodiesterase 1 (TDP1): qHTS in cells in presence of CPT. Further: nearly all actives have a fitted effect of over 55% in size. The following applies: chicken DT40 Tdp1-/-;hTDP1 cells + 20 nM CPT, ATP luminescence, 48 h; series mostly up to 46.2 µM; activity change, negative = growth inhibition: at the top concentration. The method, boiled down:
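Cell growth measured by CellTiter-Glo luminescence after a minimum 48 h, 37 C compound exposure with 20 nM CPT in Tdp1-knockout DT40 cells stably expressing hTDP1, seeded 400/well; qHTS titration format.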
Take `CCOC(=O)C1CCN(c2ncnc3c2oc2ccc(Br)cc23)CC1`: the “activity change, negative = growth inhibition” value was -22.5%.

Take `C=C1c2cccc(OC)c2O[C@H](C(=O)OCC)[C@@H]1CCCCCC`: the “activity change, negative = growth inhibition” value is -20.2%. Regarding `c1ccc(-c2cn3c(n2)CCc2ccc4cccnc4c2-3)cc1`, the Potency was 13 µM (active).

As for `CCNC(=O)Nc1ccc(S(=O)(=O)Nc2cnc(C)nc2C)cc1`, the “activity change, negative = growth inhibition” value is -2.56%. Take `CCC(=O)Oc1cccc(C(=O)Nc2ccc(-c3nnc(-c4ccco4)o3)cc2)c1`: the Potency was 6.51 µM (active). As for `COc1ccccc1C(=O)NC(CCSC)C(=O)N1CCN(C(C)=O)CC1` (stereo unspecified), the “activity change, negative = growth inhibition” value is -0.07%. Still for that read-out and setting: the result for `O=C(CCc1nc(CN2CCN(S(=O)(=O)c3ccc(Br)cc3)CC2)no1)N1CCCCC1` reads -23.4%; that for `O=C(c1ccccc1Cl)N(Cc1ccccc1F)N1C(=O)CCCC1=O`, 1.6%. For the molecule `CC(=O)Nc1ccc2c3c(ccc([N+](=O)[O-])c13)CC2`, the “activity change, negative = growth inhibition” value is -4.5%. In the case of `O=C(/C(=C/c1cccc(Cl)c1)c1nc2ccccc2[nH]1)c1ccccc1`, the Potency was 16.4 µM (active). For the molecule `O=C(COc1ccc(Br)cc1F)NCC1(N2CCCCC2)CCCCC1`, the “activity change, negative = growth inhibition” value is -7.8%.

For `CCCCN(CC)C(=O)c1ccccc1Oc1ccccc1`, the Potency is 20.6 µM (active).

With `O=C1[C@H]2[C@@H](c3ccc(C(F)(F)F)cc3)N[C@]3(CCCN(Cc4ccc(Cl)cc4)C3=O)[C@H]2C(=O)N1Cc1ccccc1`, the Potency was 16.4 µM (active). With `Cc1nnc(NC(=O)CSc2nccn2-c2cccc(C)c2C)s1`, the Potency was 4.61 µM (active).

Take `CC(OC(=O)c1cccc(S(=O)(=O)N2CCOCC2)c1)C(=O)NCC1CCCCC1` (stereo unspecified): the “activity change, negative = growth inhibition” value is -12.7%.

Take `O=c1oc2ccccc2cc1-c1csc(Nc2ccc(O)cc2)n1`: the Potency is 9.2 µM (active). Consider `NC(=O)C1CCN(C(=O)COc2ccc3c4c(c(=O)oc3c2)CCC4)CC1`, for which the “activity change, negative = growth inhibition” value is 2.93%. On the same count and under the same terms, the result for `CC/C(Cc1ccccc1)=N/NC(=O)CCn1nnc2ccccc21` reads 13.6%.

Regarding `Cc1c(NC(=O)Nc2ccc(F)c(Cl)c2)c(=O)n(-c2ccccc2)n1C`, the “activity change, negative = growth inhibition” value is -2.31%. As for `C=CCNC(=O)c1ccc(C)c(Br)c1`, the “activity change, negative = growth inhibition” value was 25.2%.

In the case of `COc1cc(OC)c(OC)cc1/C=N/Nc1ncnc2c1[nH]c1ccc(C)cc12`, the “activity change, negative = growth inhibition” value is -13.9%. With `COc1ccc(S(=O)(=O)n2cnc3ccccc32)c(C)c1`, the Potency is 18.4 µM (active).

As to `CCc1ccc[n+](-c2nc([O-])sc2C=O)c1`, the “activity change, negative = growth inhibition” value is -0.903%. The same measure, in the same setting: the result for `COC(=O)Cc1csc(Nc2c(C)n(C)n(-c3ccccc3)c2=O)n1` reads 5.14%; that for `CCOc1ccc(-c2nc(C)sc2CC(=O)O)cc1`, -19.3%.

Turning to `O=C(Nc1cccc2ncccc12)c1ccc(-c2ccc(Cl)cc2Cl)o1`, the Potency was 20.6 µM (active). For the molecule `COc1cccc(CN(C)CC(=O)Nc2sc3c(c2C#N)CCC3)c1`, the “activity change, negative = growth inhibition” value was 0.869%. Still for that read-out and setting: for `COc1cccc(CNC(=O)C2CCN(S(=O)(=O)c3ccc4c(ccn4C)c3)CC2)c1` the value was -15.4%.

Regarding `Cc1ccc2[nH]c(=O)c(CC(=O)O)c(-c3ccccc3)c2c1`, the “activity change, negative = growth inhibition” value is -0.318%. `CC(=O)Nc1ccc(S(=O)(=O)N2CCn3cccc3C2C)cc1` (stereo unspecified): the “activity change, negative = growth inhibition” value is -5.77%. Still for that read-out and setting: the result for `C/C(CC(=O)Nc1cccc(F)c1)=N\NC(=O)C(=O)NC1CCCCC1` reads -14.6%; that for `CCCOCC(O)CC(CC)C(=O)NNC(=S)Nc1ccccc1` (stereo unspecified), 0.982%; that for `Fc1cccc(-n2ncc3c2ncn2nc(-c4ccccc4Cl)nc32)c1`, 21.7%. Same read-out and setting: the result for `CC1CCCCC1NC(=O)CN1CCC(O)(c2ccc3c(c2)OCO3)CC1` (stereo unspecified) reads -38.1%. Turning to `CCOC(=O)c1cnc2c(c(C)nn2CC)c1Cl`, the “activity change, negative = growth inhibition” value is 5.09%. Same read-out and setting: the result for `CC1=C(C/C=C(\C)CCCC(C)CCCC(C)CCCC(C)C)C(=O)c2ccccc2C1=O` (stereo unspecified) reads -6.7%. As for `COc1ccc(Cc2nc3ccc(C(=O)NCc4ccccc4C)cc3o2)cc1`, the Potency is 20.6 µM (active). Turning to `CC(=O)Nc1ccc(C(=O)NNC(=O)CCCCC(=O)NNC(=O)c2ccc(NC(C)=O)cc2)cc1`, the “activity change, negative = growth inhibition” value is -3.53%. On the same count and under the same terms, the result for `Cc1cc(Cl)nc(NC(=O)Nc2cccc(Cl)c2)n1` reads -5.03%.

Take `CN(C(=O)CSc1nc2ccccc2n1Cc1ccccc1C#N)c1ccccc1`: the Potency was 14.6 µM (active). For `Cc1cccc(-n2nc3c(c2NC(=O)c2cc4ccccc4o2)CS(=O)(=O)C3)c1`, the “activity change, negative = growth inhibition” value is -3.89%. Same read-out and setting: for `COc1cccc(C(=O)NCCSc2ccc(Br)cc2)c1` the value was 11%; for `Cc1nnc(SCC(=O)NCCOc2ccc(Cl)cc2)n1-c1ccccc1`, 5.23%; for `Cc1ccc(C(=O)Nc2ccc3[nH]c(=O)c(=O)[nH]c3c2)cc1`, 26.4%. For the molecule `CCn1c(SCC(=O)Nc2nccs2)nnc1-c1ccco1`, the “activity change, negative = growth inhibition” value is 1.22%. Still for that read-out and setting: for `O=C(COc1ccccc1Cl)Nn1cnnc1` the value was 5.43%.

Turning to `CC1(C)S[C@@H]2[C@H](N=CN3CCCCCC3)C(=O)N2[C@H]1C(=O)O`, the “activity change, negative = growth inhibition” value was -15.7%. `CCCCc1ccc(NC(=S)NCCCN2CCOCC2)cc1`: the “activity change, negative = growth inhibition” value was -16%. Same read-out and setting: for `O=C(NCCS(=O)(=O)c1ccc(Br)cc1)c1ccccc1Cl` the value was 1.81%; for `COc1cccc2c(N/N=C/c3ccco3)cc(C)nc12`, -2.9%; for `Cc1nc(COc2cc3oc(=O)cc(C)c3cc2Cl)cs1`, 2.52%.
